Shown are actives, neighbours in structure and some others; about 10% of the full set was active somewhere.
NIH3T3 tox = Cytotoxic Profiling in NIH 3T3 Cell Line of Diverse Libraries Using Quantitative High-Throughput Screening; NIH 3T3 viability, CellTiter-Glo ATP luminescence, 48-72 h; AID 1345082, 2018; 4.3% of 94,000 active; Potency, µM (titrated, usually from 96.7 µM), for inactives: top-dose activity change, negative = cytotoxicity, actives largely listed as inhibitors; further: nearly all actives have a fitted effect of over 55% in size
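Luminescent ATP readout (CellTiter-Glo, 10 min RT) after 48 or 72 hr compound exposure of NIH 3T3 cells seeded at 400 cells/well in 1536-well format; quantitative HTS.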
Luciferase inh = Firefly luciferase inhibition profiling of diverse chemical library using quantitative high-throughput screening; Luciferin 4-monooxygenase (Photinus pyralis), P08659; purified P. pyralis luciferase, luminescence, biochemical; Potency, µM (series often up to 115 µM), most hits filed as inhibitors; 2.5% of 76,000 active; further: nearly all actives have a fitted effect of over 65% in size
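Purified P. pyralis luciferase (10nM final) in 50mM Tris acetate pH 7.5, 10mM Mg acetate, 0.01% Tween-20, 0.05% BSA with 10uM D-luciferin and 10uM ATP. Compounds titrated qHTS. Luminescence imaged on CCD.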
GPT2 inh = Primary qHTS assay for inhibitors of Glutamate pyruvate transaminase 2 (GPT2). Alanine aminotransferase 2 (Homo sapiens), Q8TD30. Recombinant GPT2, coupled pyruvate oxidase/HRP Amplex Red fluorescence. Potency, µM (doses to about 57.7 µM), for inactives: top-dose activity change, negative = inhibition, most hits filed as inhibitors. 0.25% of 100,000 active. AID 1671188, 2021; further: nearly all actives have a fitted effect of over 60% in size
Target sequence (Q8TD30 whole entry, looked up): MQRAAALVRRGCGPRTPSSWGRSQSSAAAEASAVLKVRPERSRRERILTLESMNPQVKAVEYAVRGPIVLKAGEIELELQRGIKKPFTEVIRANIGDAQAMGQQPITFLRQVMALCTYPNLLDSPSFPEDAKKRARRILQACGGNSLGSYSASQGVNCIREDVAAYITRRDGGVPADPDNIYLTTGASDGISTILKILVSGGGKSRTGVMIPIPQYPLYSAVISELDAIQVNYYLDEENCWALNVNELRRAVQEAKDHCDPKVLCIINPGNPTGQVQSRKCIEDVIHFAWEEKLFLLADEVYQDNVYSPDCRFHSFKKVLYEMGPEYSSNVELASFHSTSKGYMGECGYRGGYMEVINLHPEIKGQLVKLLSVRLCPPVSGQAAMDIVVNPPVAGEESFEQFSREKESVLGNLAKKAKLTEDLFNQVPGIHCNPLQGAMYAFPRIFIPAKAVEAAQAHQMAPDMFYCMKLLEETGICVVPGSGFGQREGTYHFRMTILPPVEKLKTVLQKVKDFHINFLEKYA
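GPT2 10ng/uL, a-KG 250uM, L-Ala 2mM, HEPES pH7.5 + 0.0001% Tween; 30 min RT. Then Amplex mix (PO/HRP/ThPP), 30 min RT dark, fluorescence. AOA 50uM used as positive control.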
HEK293 tox = Cytotoxic Profiling in HEK 293 Cell Line of Diverse Libraries Using Quantitative High-Throughput Screening. HEK 293 viability, ATP luminescence (CellTiter-Glo), 48-72 h. Potency, µM (highest dose often 115 µM), for the others: top-dose activity change, negative = cytotoxicity, most hits filed as inhibitors. 6.6% of 94,000 active. AID 1345083, 2018; further: nearly all actives have a fitted effect of over 60% in size
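Pintool-delivered compounds were incubated with HEK 293 cells (250 cells/well) at 37 degree Celsius for 48 or 72 hr. ATP-dependent luminescence (CellTiter-Glo) then reported remaining viable cells.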
NPR1 antag = Natriuretic polypeptide receptor (hNpr1) antagonism - Primary qHTS; HEK293 hNpr1 GloSensor cGMP, ANP-stimulated luminescence; 1.6% of 76,000 active; Potency, µM (titrated, usually from 46.3 µM), for the others: top-dose activity change, negative = inhibition, most hits filed as inhibitors; calls by dose curve; further: nearly all actives have a fitted effect of over 60% in size
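HEK293 cells stably expressing human Npr1 and cGMP GloSensor pGS-40F, loaded 2 h with 2% GloSensor reagent, given compound 30 min at room temperature. Luminescence read before and 20 min after 0.1 nM hNppA.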
Starred values were filed as active, the others as inactive; ! = not confirmed by another sample; [ ] = dose if it differs, or a comment. Unless noted, the call rests on the fitted dose curve; in most records, active means well fitted curve in the direction sought with a large enough effect; inconclusive means small, poorly fitted or top-dose-only effect, or another doubt; inactive means no such curve, though single readings can be large; an effect the other way counts as inactive or inconclusive. On the % scale 0 is the no-effect control and ±100 the full control effect; potency means the concentration at half of the fitted maximal effect.

`CN(Cc1cc(C[C@@H]2C[C@H](NCc3ccccn3)C2(C)C)no1)c1ccccc1` gave NIH3T3 tox 79µM*, Luciferase inh inactive, GPT2 inh inconclusive, HEK293 tox 56µM* and NPR1 antag -14%[70.6 µM].
COc1ccc(NC(=O)C2CN(S(C)(=O)=O)CC23CCCCC3)cc1 (configuration not stated) was read as NIH3T3 tox -1%, Luciferase inh inactive, GPT2 inh 3%, HEK293 tox -14% and NPR1 antag 3%.
`COCCOC1CCN(C(=O)Nc2ccc(OC)cc2)CC1` gave NIH3T3 tox inactive, Luciferase inh inactive, GPT2 inh inconclusive, HEK293 tox 1% and NPR1 antag 0%.
For COCCNC(=O)C1CCCCN1Cc1ccc(-c2cccs2)cc1 (configuration not stated) the results were NIH3T3 tox inconclusive, GPT2 inh -7% and HEK293 tox 40µM*.
Screening COc1ccc(Cn2c3c(c(=O)n2Cc2ccccc2)CCN(C(C)=O)C3)cc1 returned NIH3T3 tox inconclusive, Luciferase inh inactive, GPT2 inh -3%[88.5 µM], HEK293 tox inactive and NPR1 antag -1%[70.6 µM].
For CN(C)c1ccc(CN2CCCC3(C2)C(=NC2CCCCC2)NC(=O)N3c2cccnc2)cc1 (configuration not stated) the results were NIH3T3 tox -16%, GPT2 inh inactive and HEK293 tox inconclusive.
COc1ccc(-c2nnc(C[C@@H]3C[C@@H](C(C)C)[C@H](CN4CCN(C)CC4)C=C3C)o2)cc1 was read as NIH3T3 tox 40µM*, Luciferase inh inactive, GPT2 inh inconclusive, HEK293 tox 32µM* and NPR1 antag -2%.
CCNC(=O)N1C[C@@H]2CCCN3CCC[C@@H]([C@H]23)[C@H]1CCCC(=O)Nc1ccccc1 was read as NIH3T3 tox -25%, GPT2 inh inactive and HEK293 tox -4%.
For CC(C)c1cccc(-c2cc(NCc3ccccn3)nc3[nH]ccc23)n1 the results were NIH3T3 tox inconclusive, Luciferase inh inconclusive, GPT2 inh 1%, HEK293 tox 45µM* and NPR1 antag -4%.
`c1cnc2nc(-c3ccsc3)[nH]c2c1` gave NIH3T3 tox inconclusive, Luciferase inh inconclusive, GPT2 inh -10%[88.5 µM], HEK293 tox 126µM*! and NPR1 antag 3%[70.6 µM].
For c1ccc(-c2csc(CCNc3nccc(-c4ccccn4)n3)n2)cc1 the results were NIH3T3 tox inconclusive, Luciferase inh inconclusive, GPT2 inh inactive, HEK293 tox inconclusive and NPR1 antag inconclusive.
COc1ccc(CNC(=O)c2noc(-c3ccc(F)cc3)n2)cc1OC was read as NIH3T3 tox -22%, Luciferase inh inactive, GPT2 inh inactive, HEK293 tox inconclusive and NPR1 antag inconclusive.
`CN1CCN(c2ccc(-c3cc4c(ccn4C)c(C(=O)NCc4cnccn4)n3)cc2)CC1` gave NIH3T3 tox inconclusive, Luciferase inh inconclusive, GPT2 inh 3%, HEK293 tox 45µM* and NPR1 antag -1%.
`CC1(c2ccccc2)N(Cc2ccccc2)C(=O)OC12CCN(Cc1c[nH]c3ccccc13)CC2` (configuration not stated) gave NIH3T3 tox 22µM*, Luciferase inh inactive, GPT2 inh 4%, HEK293 tox 28µM* and NPR1 antag inconclusive.
c1cc(-c2cc(-c3ccncc3)c3cncn3c2)c2[nH]ccc2c1 was read as NIH3T3 tox 40µM*, Luciferase inh inconclusive, GPT2 inh -22%[88.5 µM], HEK293 tox 100µM* and NPR1 antag -24%[70.6 µM].
O=C(CCc1ccco1)N1CCC(C2CCN(Cc3cccc(F)c3F)CC2)C1 (configuration not stated) was read as NIH3T3 tox inconclusive, Luciferase inh inactive, GPT2 inh inconclusive, HEK293 tox inconclusive and NPR1 antag 2%.
